Test results reported in the antibiotic and cytotoxicity screens of Wong et al. (2023).
The whole screen tested about 39,000 compounds, of which about 3,300 (8.5%) were called active. What follows is part of a selection rich in actives, with near analogues and random picks from the rest.

Tested on: HepG2
Assay: cytotoxicity call (relative viability < 0.9)
Conditions: 10 µM

| SMILES | cytotoxicity call |
| --- | --- |
| CC(=O)NCC(=O)N1Cc2nccn2C[C@H](Cn2nc(C)nc2C)C1 | inactive |
| CC(C)NC(=O)N(C)C[C@H]1OCc2cn(nn2)CCCC(=O)N([C@@H](C)CO)C[C@H]1C | inactive |
| CN(C)CC(=O)N[C@H]1CC[C@@H](CCNC(=O)C2CCC2)O[C@H]1CO | inactive |
| C[C@@H]1CN([C@@H](C)CO)C(=O)c2c(c3ccccc3n2C)-c2ccccc2CO[C@@H]1CN(C)C(=O)CCC(F)(F)F | inactive |
| COc1cc(OC)nc(N=CNO)n1 | inactive |
| C[C@@H]1CN([C@H](C)CO)C(=O)c2cc(NC(=O)Nc3ccc4c(c3)OCO4)ccc2O[C@@H](C)CCCCO[C@@H]1CN(C)Cc1ccc2c(c1)OCO2 | active |
| C[C@@H]1CN([C@H](C)CO)C(=O)c2cccc(NC(=O)c3cnccn3)c2O[C@@H]1CN(C)Cc1ccccc1 | inactive |
| Cc1ccc(S(=O)(=O)N2C[C@@H](O)COC[C@H]3O[C@@H](CC(=O)NCc4ccc(Cl)c(Cl)c4)CC[C@@H]32)cc1 | inactive |
| C[C@@H]1CCCCO[C@H](CN(C)C(=O)c2ccccc2)[C@@H](C)CN([C@H](C)CO)C(=O)c2cc(NC(=O)Cc3ccccc3)ccc2O1 | inactive |
| C[C@H](CO)N1C[C@H](C)[C@H](CN(C)C(=O)Nc2ccc(C(F)(F)F)cc2)Oc2ccc(NC(=O)Nc3ccccc3)cc2CC1=O | inactive |
| CC[C@@H](C)C(=O)O[C@H]1[C@@H]2CC3=C4CC(=O)O[C@@H](c5ccoc5)[C@]4(C)CC[C@@H]3[C@@](C)(C2=O)[C@@H](CC(=O)OC)C1(C)C | inactive |
| C[C@@H]1CCCCO[C@@H](CN(C)Cc2ccc3c(c2)OCO3)[C@H](C)CN([C@H](C)CO)C(=O)c2cc(NC(=O)C3CCCCC3)ccc2O1 | inactive |
| C[C@H]1CN([C@@H](C)CO)C(=O)Cc2cc(NC(=O)Cn3cnnn3)ccc2O[C@@H]1CN(C)S(=O)(=O)c1ccc(F)cc1 | inactive |
| C[C@@H]1CN([C@@H](C)CO)C(=O)c2cccc(NC(=O)Nc3ccccc3)c2O[C@H]1CN(C)S(C)(=O)=O | inactive |
| C[C@@H]1CN([C@@H](C)CO)C(=O)c2c(c3ccccc3n2C)-c2ccccc2CO[C@@H]1CN(C)Cc1ccc2c(c1)OCO2 | inactive |
| Cc1noc(C)c1S(=O)(=O)N(C)C[C@H]1OCCCC[C@@H](C)Oc2ccc(NC(=O)Nc3ccc(F)cc3)cc2C(=O)N([C@@H](C)CO)C[C@H]1C | inactive |
| CC(C)NC(=O)N(C)C[C@H]1Oc2ccc(NS(=O)(=O)c3cccs3)cc2C(=O)N([C@H](C)CO)C[C@H]1C | inactive |
| C[C@@H]1CCCCO[C@@H](CN(C)C(=O)NC2CCCCC2)[C@@H](C)CN([C@H](C)CO)C(=O)c2cc(NC(=O)Nc3ccc(F)cc3)ccc2O1 | inactive |
| C[C@H]1CN([C@@H](C)CO)C(=O)c2cc(NC(=O)CCC(F)(F)F)ccc2O[C@H]1CN(C)C(=O)Nc1ccc(C(F)(F)F)cc1 | active |
| C[C@@H]1CCCCO[C@H](CN(C)C(=O)NC2CCCCC2)[C@H](C)CN([C@@H](C)CO)C(=O)c2cc(NC(=O)C3CCCCC3)ccc2O1 | inactive |
| COc1ccc(NC(=O)Nc2ccc3c(c2)C(=O)N([C@H](C)CO)C[C@@H](C)[C@H](CN(C)C(=O)Nc2ccc(C(F)(F)F)cc2)OCCCC[C@@H](C)O3)cc1 | inactive |
| COc1ccc(CN(C)C[C@@H]2OCCCC[C@H](C)Oc3ccc(NC(=O)Nc4ccc(C(F)(F)F)cc4)cc3C(=O)N([C@H](C)CO)C[C@@H]2C)cc1 | active |

| SMILES | cytotoxicity call |
| --- | --- |
| C[C@@H]1CN([C@@H](C)CO)C(=O)c2cccc(NS(C)(=O)=O)c2O[C@H]1CN(C)S(=O)(=O)c1cn(C)cn1 | inactive |
| Cc1ccc(S(=O)(=O)N[C@@H](Cc2ccccc2)C(=O)NCCn2cc(CN3C(=O)COC[C@H]3c3ccccc3)nn2)cc1 | inactive |
| C[C@H]1CN([C@@H](C)CO)C(=O)c2cccc(NC(=O)c3ccc(-c4nccs4)cc3)c2O[C@@H]1CN(C)C(=O)Nc1ccc(F)cc1 | inactive |
| C[C@@H]1CN([C@@H](C)CO)C(=O)c2cc(NS(=O)(=O)c3ccc(F)cc3)ccc2O[C@@H](C)CCCCO[C@@H]1CN(C)C(=O)Nc1ccc(C(F)(F)F)cc1 | active |
| Cc1ccc(S(=O)(=O)N(C)C[C@@H]2Oc3ccc(N(C)C)cc3CC(=O)N([C@@H](C)CO)C[C@@H]2C)cc1 | active |
| C[C@H]1CN([C@@H](C)CO)C(=O)Cc2cc(NC(=O)C3CCCCC3)ccc2O[C@@H]1CN(C)C(=O)Nc1cccc2ccccc12 | inactive |
| C[C@H](CO)N1C[C@H](C)[C@@H](CN(C)Cc2ccc(Oc3ccccc3)cc2)Oc2ccc(NC(=O)Nc3ccccc3)cc2CC1=O | inactive |
| C[C@H](CO)N1C[C@H](C)[C@@H](CN(C)Cc2ccc(C(=O)Nc3ccccc3N)cc2)Oc2ccc(NS(=O)(=O)c3ccc(Cl)cc3)cc2CC1=O | inactive |
| C[C@@H]1CN([C@@H](C)CO)C(=O)c2cc(NC(=O)Nc3cccc4ccccc34)ccc2O[C@@H]1CN(C)Cc1ccncc1 | inactive |
| Cc1cccc(C)c1OCC(C)N.Cl (stereo not drawn) | active |
| COc1ccccc1S(=O)(=O)N(C)C[C@H]1OCc2cnnn2CCCC(=O)N([C@@H](C)CO)C[C@@H]1C | inactive |
| CO[C@@H]1CN(C)C(=O)c2cc(NS(=O)(=O)CC(F)(F)F)ccc2OC[C@H](C)N(C(=O)c2ccc3c(c2)OCO3)C[C@@H]1C | inactive |
| CC(C)(C)S(=O)N1Cc2cc(C(=O)NCc3ccc(Oc4ccccc4)cc3)nc(-c3cccc(C#CCC4CCCC4)c3)c2[C@@H]1CCO (stereo partly drawn) | inactive |
| CCC(=O)OC1(C(=O)SCF)C(C)CC2C3CC(F)C4=CC(=O)C=CC4(C)C3(F)C(O)CC21C (stereo not drawn) | inactive |
| C[C@@H]1CN([C@H](C)CO)C(=O)c2cc(NC(=O)C3CCCCC3)ccc2O[C@@H](C)CCCCO[C@@H]1CN(C)C(=O)Nc1cccc2ccccc12 | active |
| COc1ccc(NC(=O)Nc2ccc3c(c2)C(=O)N([C@H](C)CO)C[C@@H](C)[C@H](CN(C)S(=O)(=O)c2ccc(OC)cc2)OCCCC[C@H](C)O3)cc1 | inactive |
| C[C@H]1CN([C@@H](C)CO)C(=O)Cc2cc(NC(=O)Nc3cccc4ccccc34)ccc2O[C@@H]1CN(C)Cc1ccc(Cl)c(Cl)c1 | inactive |
| C[C@H](CO)N1C[C@H](C)[C@@H](CN(C)Cc2ccc(C(=O)Nc3ccccc3N)cc2)Oc2ccc(NC(=O)Cc3cn(C)c4ccccc34)cc2CC1=O | inactive |
| Nc1ncnc2c1ncn2C1OC(COP(=O)(O)O)C(O)C1O (stereo not drawn) | inactive |
| CC(C)NC(=O)N(C)C[C@@H]1OCCCC[C@H](C)Oc2ccc(NC(=O)Nc3ccc(C(F)(F)F)cc3)cc2C(=O)N([C@@H](C)CO)C[C@@H]1C | active |
| COc1ccc(CN(C)C[C@@H]2Oc3c(NS(=O)(=O)c4cn(C)cn4)cccc3C(=O)N([C@H](C)CO)C[C@@H]2C)cc1 | inactive |
